From PubChem BioAssay (NCI)
About 83,000 compounds went through this panel and 20% of them were active in at least one assay; those are over-represented in the sample as a whole.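 Each cell line was grown in a 96-well plate and treated with one concentration of compound for 48 hours. Values below 10 were considered active.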 Calls of active or inactive are those of the source.

Experiments:
Experiment in all cases: NCI-60 one-dose screen, 48 h (100 = growth as untreated, 0 = no growth, -100 = all killed)
Settings in all cases: 10 µM unless noted
NCI-H23 lung = system: NCI-H23 lung
NCI-H226 lung = system: NCI-H226 lung
HOP-62 NSCLC = system: HOP-62 NSCLC
NCI-H460 lung = system: NCI-H460 lung
HOP-92 NSCLC = system: HOP-92 NSCLC
NCI-H522 lung = system: NCI-H522 lung
A549/ATCC NSCLC = system: A549/ATCC NSCLC
786-0 renal = system: 786-0 renal
COLO 205 colon = system: COLO 205 colon
NCI-H322M lung = system: NCI-H322M lung

Measured: growth

CC(C)OP(=O)(CCC(=O)c1c[nH]c2ccccc12)OC(C)C
inactive: NCI-H23 lung 96.8% | NCI-H226 lung 94% | HOP-62 NSCLC 88.1% | NCI-H460 lung 114% | HOP-92 NSCLC 95.5% | NCI-H522 lung 86.9% | A549/ATCC NSCLC 68.7% | 786-0 renal 109% | COLO 205 colon 103%

CC1CCC(n2cnc3c(Cl)ncnc32)O1 (stereo not drawn)
inactive: NCI-H23 lung 89.5% | NCI-H226 lung 95.9% | NCI-H322M lung 86.3% | HOP-62 NSCLC 91.2% | NCI-H460 lung 101% | NCI-H522 lung 82.9% | A549/ATCC NSCLC 106% | 786-0 renal 98.1% | COLO 205 colon 104%

C[C@@H](Oc1cc(-c2cnn(C3CCNCC3)c2)cnc1N)c1c(Cl)ccc(F)c1Cl
active: NCI-H23 lung -10.4% | NCI-H226 lung -11.6% | HOP-62 NSCLC -34.8% | NCI-H460 lung -64.4% | HOP-92 NSCLC -51.9% | NCI-H522 lung -74.8% | A549/ATCC NSCLC -40.9% | 786-0 renal -74.7% | COLO 205 colon -78.5%

Nc1ncnc2c1ccn2-c1cccc(NC(=O)c2ccc(N3CCOCC3)c(C(F)(F)F)c2)c1
inactive: NCI-H23 lung 49.8% | NCI-H226 lung 60% | HOP-62 NSCLC 71.3% | NCI-H460 lung 28.8% | HOP-92 NSCLC 20.5% | NCI-H522 lung 18.7% | A549/ATCC NSCLC 28.1% | 786-0 renal 86.4% | COLO 205 colon 49%

CS(=O)(=O)N1CCN(Cc2cc3nc(-c4cccc5[nH]ncc45)nc(N4CCOCC4)c3s2)CC1
inactive: NCI-H23 lung 37.7% | NCI-H226 lung 39.3% | HOP-62 NSCLC 30.9% | NCI-H460 lung 23.2% | NCI-H522 lung 20.8%
active: HOP-92 NSCLC -17.1% | A549/ATCC NSCLC 8.23% | 786-0 renal -7.35% | COLO 205 colon 1.08%

COC(=O)C1=C(C(=O)OC)C23C=C(C)C1C2=C(C)C1(CC1)[C@@](C)(O)C3=O (stereo partly drawn)
active: NCI-H23 lung -20.9% | NCI-H226 lung -34.8% | HOP-62 NSCLC -21.7% | NCI-H460 lung 0.847% | HOP-92 NSCLC -19.3% | NCI-H522 lung -11% | A549/ATCC NSCLC 1.39% | 786-0 renal -20.6% | COLO 205 colon -51.9%

CS(=O)(=O)N1CCc2c(-c3cnc(N)nc3)nc(N3CCOCC3)nc21
active: NCI-H226 lung 5.8% | HOP-62 NSCLC 4.78% | HOP-92 NSCLC -22.5% | A549/ATCC NSCLC -0.665% | 786-0 renal -13.7% | COLO 205 colon -6.6%
inactive: NCI-H23 lung 22.9% | NCI-H460 lung 10% | NCI-H522 lung 10.5%

COC(=O)C1CCc2sc3ncnc(Nc4cn[nH]c4C(=O)Nc4ccc(CN5CCN(C)CC5)cc4)c3c21 (stereo not drawn)
inactive: NCI-H226 lung 14.9%
active: NCI-H23 lung -9.63% | HOP-62 NSCLC 0.169% | NCI-H460 lung -59% | HOP-92 NSCLC -29.2% | NCI-H522 lung -1.37% | A549/ATCC NSCLC 4.85% | 786-0 renal -4.45% | COLO 205 colon -70.8%

Cn1cnc(-c2cc3nccc(Oc4ccc(NC(=S)NC(=O)Cc5ccccc5)cc4F)c3s2)c1
inactive: NCI-H23 lung 72.5% | NCI-H226 lung 54.5% | HOP-62 NSCLC 78.9% | NCI-H460 lung 93.5% | HOP-92 NSCLC 50.2% | NCI-H522 lung 41.5% | A549/ATCC NSCLC 53.9% | 786-0 renal 98.1% | COLO 205 colon 89%

CNc1ncc2cc(-c3cc(NC(=O)NCCC(C)(C)C)c(F)cc3C)c(C)nc2n1
inactive: NCI-H23 lung 12.8% | NCI-H226 lung 33.1% | NCI-H460 lung 21.3% | A549/ATCC NSCLC 12.2% | 786-0 renal 29.8%
active: HOP-62 NSCLC 5.28% | HOP-92 NSCLC -44.3% | NCI-H522 lung -5.5% | COLO 205 colon -34.5%

Cc1c(CN2CCN(C(=O)[C@H](C)O)CC2)sc2c(N3CCOCC3)nc(-c3cnc(N)nc3)nc12
active: NCI-H23 lung 6.62% | NCI-H226 lung -4.64% | HOP-62 NSCLC -10.3% | NCI-H460 lung 3% | HOP-92 NSCLC -24.6% | NCI-H522 lung -12.2% | A549/ATCC NSCLC -20.8% | 786-0 renal -19% | COLO 205 colon -32.3%

COc1cc(NCCCN)c2ncccc2c1
inactive: NCI-H23 lung 70.8% | NCI-H226 lung 92.7% | HOP-62 NSCLC 79.4% | NCI-H460 lung 74% | HOP-92 NSCLC 50.7% | NCI-H522 lung 84% | A549/ATCC NSCLC 95.9% | 786-0 renal 95.7% | COLO 205 colon 91.8%
